Activity calls are given as the source filed them. Rule for the calls: active = hit-call score of the fitted dose curve at least 0.9, where 1 is the maximum; inactive = score below 0.9.

Test [1] is described as follows: APR_HepG2_CellLoss_72hr: Apredica 72-hour HepG2 Assay for Cell Loss (AID 2282915). The conditions noted are these: high-content imaging. The method in brief:
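HepG2 cells exposed 72 h to compound at 0.39–200 uM (10 concentrations, duplicate) in 0.5% DMSO. Fixed with 3.7% formaldehyde and Hoechst 33342-stained. Imaged at 20x; nuclear count gives cell number, fitted bidirectionally versus DMSO.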

Test [2] is described as follows: APR_HepG2_P-H2AX_72hr: Apredica 72-hour HepG2 Assay for H2AX Phosphorylation (AID 2282916).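 Note: phospho-histone H2A.x immunostain intensity per cell marking DNA damage.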 The following applies: imaging, actives raise or lower the signal. The method in brief: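 HepG2; cpd 0.39–200 uM ×10 conc, duplicates; 0.5% DMSO; 72 hr. Fix 3.7% formaldehyde 30 min RT, 0.5% Triton X-100 10 min. Anti-phospho-H2A.x 1:200 + Hoechst 2 ug/mL, 60 min RT; ArrayScan imaging.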

A short description of test [3]: APR_HepG2_MitoMembPot_72hr: Apredica 72-hour HepG2 Assay for Mitochondrial Membrane Potential (AID 2282917). The following applies: imaging, actives raise or lower the signal. The method in brief:
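HepG2 cells dosed 72 hr with compound at 0.39–200 uM in duplicate, 0.5% v/v DMSO final. Mitochondria stained with 250 nM MitoTracker Red CMXRos for 30 min before formaldehyde fixation, imaged by high-content fluorescence; bidirectional fit versus DMSO.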

A short description of test [4]: APR_HepG2_MitoticArrest_72hr: Apredica 72-hour HepG2 Assay for Mitotic Arrest (AID 2282918). The conditions noted are these: high-content imaging, actives raise or lower the signal. The method, boiled down: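 HepG2 cells treated 72 h at 0.39–200 uM, 0.5% DMSO final; formaldehyde-fixed, stained with Hoechst 33342 and phospho-histone H3 antibody, imaged by high-content fluorescence; bidirectional fit versus DMSO.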

Test [5] is described as follows: APR_HepG2_MicrotubuleCSK_72hr: Apredica 72-hour HepG2 Assay for Microtubule CSK Stabilty (AID 2282919). The following applies: HepG2 microtubule cytoskeleton, high-content imaging, actives raise or lower the signal. The method, boiled down: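 HepG2 cells were exposed 72 hr to compound at 0.39–200 uM in duplicate (0.5% DMSO final), then fixed and permeabilized. Alpha-tubulin immunofluorescence was imaged by high-content microscopy, with bidirectional fitting against DMSO and taxol as positive control.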

Test [6] in a line: APR_HepG2_P-H2AX_24hr: Apredica 24-hour HepG2 Assay for H2AX Phosphorylation (AID 2282920). The conditions noted are these: high-content imaging, actives raise or lower the signal. The method, boiled down: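 HepG2 cells dosed 24 h at 0.39–200 uM (10 points, duplicate, 0.5% DMSO final). Formaldehyde-fixed and permeabilized, then immunostained for phospho-H2A.x with Hoechst. Fluorescence quantified by high-content imaging, fitted bidirectionally versus DMSO.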

Test [7] is described as follows: APR_HepG2_StressKinase_24hr: Apredica 24-hour HepG2 Assay for Stress Kinase (AID 2282922). The following applies: HepG2 stress kinase (phospho-c-Jun) imaging, actives raise or lower the signal. The method in brief:
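HepG2 cells exposed 24 h to 0.39–200 uM compound in duplicate (0.5% v/v DMSO final). Cells fixed in 3.7% formaldehyde, permeabilized and immunostained for phospho-c-Jun; read by high-content fluorescence imaging, fitted bidirectionally against DMSO.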

Test [8] can be described thus: APR_HepG2_p53Act_72hr: Apredica 72-hour HepG2 Assay for p53 Activation (AID 2282923).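 Note: average cellular p53 protein immunofluorescence intensity in HepG2 cells.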 The conditions noted are these: high-content imaging, actives raise or lower the signal. The method, boiled down:
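10-pt conc. 0.39–200 uM, duplicate, 0.5% DMSO; 72 hr exposure; 3.7% formaldehyde fix, 0.5% Triton perm; sheep anti-p53/Cy5 + Hoechst; ArrayScan 20x, 6 images/well; gain/loss fit vs DMSO.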

Test [9] is described as follows: APR_HepG2_MitoMass_72hr: Apredica 72-hour HepG2 Assay for Mitochondrial Mass (AID 2282924).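 Note: MitoTracker Red CMXRos stain intensity per cell imaged as mitochondrial mass.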 The following applies: high-content imaging, actives raise or lower the signal. The method in brief: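 HepG2 cells dosed 72 hr at 0.39–200 uM (0.5% DMSO), in duplicate. MitoTracker Red CMXRos 250 nM loaded 30 min before formaldehyde fixation; high-content fluorescence imaging, bidirectional fit versus DMSO.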

Test [10] can be described thus: APR_HepG2_NuclearSize_72hr: Apredica 72-hour HepG2 Assay for Nuclear Size (AID 2282925). The following applies: high-content imaging, actives raise or lower the signal. The method, boiled down:
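HepG2 cells dosed 72 h at 0.39–200 uM (10 concentrations, duplicate) in 0.5% v/v DMSO final. Fixed, Hoechst 33342-stained nuclei imaged; nuclear diameter measured by automated image analysis. Bidirectional fit versus DMSO.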

Test [11] can be described thus: ATG_CRE_CIS: Attagene CIS-FACTORIAL HepG2 Assay for human cAMP Responsive Element (CRE) binding protein 3 (AID 2282926). The conditions noted are these: HepG2 CRE cis-reporter, Attagene multiplexed mRNA; actives raise or lower the signal. The method in brief:
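HepG2 cells transiently transfected with cis-element-driven multiple reporter transcription units; CRE reporter mRNA measured 24 h after dosing by RT-PCR, 6-FAM labelling, HpaI digestion and capillary electrophoresis. Bidirectional fit versus DMSO baseline.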

The target of test [12] is CCAAT/enhancer-binding protein beta (Homo sapiens) (UniProt P17676). Nature of the test: ATG_C_EBP_CIS: Attagene CIS-FACTORIAL HepG2 Assay for human CCAAT/Enhancer Binding Protein (C/EBP) beta (AID 2282927). The conditions noted are these: HepG2 Attagene cis-factorial transcription factor reporter; actives raise or lower the signal. The method in brief:
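HepG2 transiently transfected with multiplexed reporter units under cis-regulatory promoters reporting endogenous C/EBPb activity. After 24 h exposure, reporter mRNA assayed by RT-PCR, fluorescent labelling, HpaI digestion and capillary electrophoresis; bidirectional fitting versus DMSO.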

Test [13] is described as follows: ATG_CMV_CIS: Attagene CIS-FACTORIAL HepG2 Assay for human CMV (Internal Marker) (AID 2282928).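 Note: endpoint acts as a background internal control marker rather than a target.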 The following applies: HepG2 CMV promoter reporter, transcription factor profiling; actives raise or lower the signal. The method, boiled down:
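Cell system: HepG2, transiently transfected multiple reporter units under cis promoters. Exposure: 24 h. Detection: RT-PCR, FAM labeling, HpaI digestion, capillary electrophoresis. Analysis: bidirectional, DMSO baseline.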

A short description of test [14]: ATG_DR4_LXR_CIS: Attagene CIS-FACTORIAL HepG2 Assay for human Liver X Receptor (LXR), DR4 submotif (AID 2282929). The conditions noted are these: HepG2 Attagene DR4 cis-reporter, mRNA transcription; actives raise or lower the signal. The method, boiled down:
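Cells were transfected with multiple reporter transcription units, exposed to chemicals for 24 hours, then lysed for RNA. Reporter mRNA induction was measured by RT-PCR with capillary electrophoresis detection and fitted in both directions relative to DMSO.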

The target of test [15] is Aryl hydrocarbon receptor (Homo sapiens) (UniProt P35869). As to the kind of experiment: ATG_Ahr_CIS: Attagene CIS-FACTORIAL HepG2 Assay for human Aryl Hydrocarbon Receptor (Ahr) (AID 2282930). The conditions noted are these: HepG2 AhR cis-factorial reporter transcription; actives raise or lower the signal. The method, boiled down:
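HepG2 cells transiently transfected with cis-element-driven multiplexed reporter units; endogenous AhR activity read as reporter mRNA 24 h after dosing, via RT-PCR, 6-FAM labelling, HpaI digestion and capillary electrophoresis. Bidirectional fit relative to DMSO.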

Test [16] in a line: ATG_AP_2_CIS: Attagene CIS-FACTORIAL HepG2 Assay for human Activator Protein 2 (AP-2) (AID 2282932). The following applies: HepG2 AP-2 cis-reporter, Attagene transcription factor profiling; actives raise or lower the signal. The method, boiled down:
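HepG2 cells transiently transfected with cis-element reporter units and exposed for 24 h. Reporter mRNA measured by RT-PCR, FAM labelling, HpaI digestion and capillary electrophoresis. Changes in either direction fitted relative to DMSO.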

Test [17] is described as follows: ATG_BRE_CIS: Attagene CIS-FACTORIAL HepG2 Assay for human Bone Morphogenetic Protein (BMP) Response Element (BRE) (AID 2282933). The following applies: HepG2 BMP response element reporter, Attagene transcription factor profiling; actives raise or lower the signal. The method in brief:
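Endogenous transcription factor activity read in transiently transfected HepG2 cells after 24 h chemical exposure. Bidirectional curve fitting against DMSO; readout is reporter transcript level by RT-PCR with capillary electrophoresis of labelled products.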

Test [18] concerns the target Retinoic acid receptor alpha (Homo sapiens) (UniProt P10276). Nature of the test: ATG_DR5_RAR_CIS: Attagene CIS-FACTORIAL HepG2 Assay for human Retinoic Acid Receptor Alpha (RARE), DR5 submotif (AID 2282934).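 For AC50: reporter responds to endogenous RAR alpha beta and gamma in HepG2 not RARA alone.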 The conditions noted are these: HepG2 Attagene cis-factorial RARE DR5 reporter, mRNA; actives raise or lower the signal. The method in brief:
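HepG2 cells transiently transfected with multiplexed reporter units; DR5 cis-element drives reporter through endogenous transcription factors. After 24 h dosing, reporter mRNA quantified by RT-PCR, fluorescent labeling, HpaI digestion and capillary electrophoresis; bidirectional fitting versus DMSO.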

Test [19] in a line: ATG_AP_1_CIS: Attagene CIS-FACTORIAL HepG2 Assay for human Activator Protein 1 (AP-1) (AID 2282931). The following applies: HepG2 Attagene cis-factorial AP-1 reporter mRNA; actives raise or lower the signal. The method in brief:
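Endogenous transcription-factor activity in human HepG2 liver cells is read through a cis-promoter reporter transcript, sampled 24 h after dosing. Detection uses RT-PCR with capillary electrophoresis; values come from bidirectional fitting relative to DMSO.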

Sequence of Retinoic acid receptor alpha (Homo sapiens) (P10276 whole entry, looked up): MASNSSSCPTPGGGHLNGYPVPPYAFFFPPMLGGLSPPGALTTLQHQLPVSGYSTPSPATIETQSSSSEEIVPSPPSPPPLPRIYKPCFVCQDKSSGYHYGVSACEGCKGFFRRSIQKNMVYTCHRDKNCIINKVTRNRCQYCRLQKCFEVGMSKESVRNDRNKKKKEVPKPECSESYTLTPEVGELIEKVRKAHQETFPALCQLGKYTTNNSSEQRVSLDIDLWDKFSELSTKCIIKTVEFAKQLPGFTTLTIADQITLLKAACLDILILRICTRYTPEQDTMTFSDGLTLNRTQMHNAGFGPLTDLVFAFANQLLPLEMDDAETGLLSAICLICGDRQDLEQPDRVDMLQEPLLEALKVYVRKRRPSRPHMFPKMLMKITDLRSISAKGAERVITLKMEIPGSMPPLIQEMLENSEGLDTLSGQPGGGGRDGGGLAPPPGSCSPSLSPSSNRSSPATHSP
Sequence of Aryl hydrocarbon receptor (Homo sapiens) (P35869 whole entry, looked up): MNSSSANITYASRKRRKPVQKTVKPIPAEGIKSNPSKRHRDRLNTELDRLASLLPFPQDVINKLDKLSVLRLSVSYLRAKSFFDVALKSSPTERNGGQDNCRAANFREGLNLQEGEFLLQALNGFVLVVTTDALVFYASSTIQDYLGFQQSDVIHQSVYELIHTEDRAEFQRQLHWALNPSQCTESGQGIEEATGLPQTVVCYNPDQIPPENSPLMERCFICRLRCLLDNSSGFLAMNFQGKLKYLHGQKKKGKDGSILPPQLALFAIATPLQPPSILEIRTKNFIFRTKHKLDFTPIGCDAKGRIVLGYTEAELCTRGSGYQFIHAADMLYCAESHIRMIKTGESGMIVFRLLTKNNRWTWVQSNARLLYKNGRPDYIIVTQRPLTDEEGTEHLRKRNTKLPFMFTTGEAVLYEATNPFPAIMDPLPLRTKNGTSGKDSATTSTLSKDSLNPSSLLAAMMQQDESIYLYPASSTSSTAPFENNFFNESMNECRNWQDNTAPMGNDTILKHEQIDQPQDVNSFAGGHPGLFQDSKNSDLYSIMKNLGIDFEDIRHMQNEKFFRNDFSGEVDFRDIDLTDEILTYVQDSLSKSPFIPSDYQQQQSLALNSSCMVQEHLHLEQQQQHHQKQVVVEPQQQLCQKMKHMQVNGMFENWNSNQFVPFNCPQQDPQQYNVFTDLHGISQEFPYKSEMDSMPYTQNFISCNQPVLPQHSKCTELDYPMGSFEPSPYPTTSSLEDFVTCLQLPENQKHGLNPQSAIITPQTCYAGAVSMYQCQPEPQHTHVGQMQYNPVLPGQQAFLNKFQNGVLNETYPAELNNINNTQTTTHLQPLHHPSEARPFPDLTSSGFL
Sequence of CCAAT/enhancer-binding protein beta (Homo sapiens) (P17676 whole entry, looked up): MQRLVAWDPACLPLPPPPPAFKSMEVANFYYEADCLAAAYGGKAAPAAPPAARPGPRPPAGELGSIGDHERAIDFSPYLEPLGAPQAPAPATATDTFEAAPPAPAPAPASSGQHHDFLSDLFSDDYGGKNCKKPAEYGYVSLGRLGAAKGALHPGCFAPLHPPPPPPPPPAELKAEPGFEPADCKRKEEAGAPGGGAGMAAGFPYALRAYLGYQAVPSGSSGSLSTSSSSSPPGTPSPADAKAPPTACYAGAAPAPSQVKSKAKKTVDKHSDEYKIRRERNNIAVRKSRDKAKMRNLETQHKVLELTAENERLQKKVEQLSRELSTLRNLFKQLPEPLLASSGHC

As for `O=C1C2CC=CCC2C(=O)N1SC(Cl)(Cl)Cl` (stereo unspecified), the concentration at half-maximal activity (AC50) (in general, the midpoint of the concentration-response curve, whichever way the signal moves) was 100 µM (active) in test [1]; 88.1 µM (active) in test [2]; 100 µM (active) in [4]; 45.2 µM (active) in test [6]; 28.1 µM (active) in test [7]. In addition, the outcome in test [3], in test [5], in [8], in test [9], in [10] and in [11] was inactive. For the same compound, the outcome in test [12], in [13], in test [14], in [15], in [16] and in [17] was inactive. Besides, in test [18], the compound was classed as inactive.

Regarding `CNC(=O)N(C)c1nnc(C(C)(C)C)s1`, the compound was classed as inactive in test [1], in test [2], in test [3], in [4], in test [5] and in [6]. Besides, the outcome in test [7], in test [8], in test [9], in test [10], in [11] and in [12] was inactive. Besides, the compound was called inactive in test [13], in [14], in test [15], in test [16], in test [17] and in [18].

Regarding `CC(C)N1C(=O)c2ccccc2NS1(=O)=O`, the outcome in [1], in test [2], in test [3], in test [4], in test [5] and in test [6] was inactive. Also, the result in test [7], in test [8], in [9], in test [10], in test [11] and in [12] was inactive. Further, the compound was classed as inactive in test [13], in [15], in test [16], in test [17] and in test [18].

With `CCCC(=NOCC)C1=C(O)CC(CC(C)SCC)CC1=O` (stereo unspecified), the result in test [1], in test [2], in [3], in [4], in [5] and in [6] was inactive. In addition, the call in [7], in test [8], in test [9], in [10], in test [11] and in [12] was inactive. The compound was classed as inactive in test [13], in [15], in test [16], in test [17] and in test [18].

Consider `CCOC(=O)C(C)OC(=O)c1cc(Oc2ccc(C(F)(F)F)cc2Cl)ccc1[N+](=O)[O-]` (stereo unspecified), for which the AC50 in test [1] was 41 µM (active); in test [3] it was 19.8 µM (active); in test [15], 14.7 µM (active); in test [17], 17.8 µM (active). The call in test [2], in test [4], in [5], in [6], in test [7] and in test [8] was inactive. For the same compound, the result in [9], in test [10], in test [11], in test [12], in test [13] and in test [14] was inactive. Also, the compound was called inactive in test [19], in test [16] and in test [18].

For the compound `Cc1cnc(C2=NC(C)(C(C)C)C(=O)N2)c(C(=O)O)c1` (stereo unspecified), the outcome in [1], in test [2], in test [3], in test [4], in test [5] and in test [6] was inactive. Besides, the result in [7], in test [8], in test [9], in test [10], in test [11] and in [12] was inactive. The compound was classed as inactive in test [13], in test [14], in [15], in [16] and in [17]. Also, the AC50 in [18] was 35.4 µM (active).

Turning to `COC(=O)N(C(=O)N1CO[C@@]2(C(=O)OC)Cc3cc(Cl)ccc3C2=N1)c1ccc(OC(F)(F)F)cc1`, the compound was called inactive in test [1], in [2], in test [3], in test [4], in test [5] and in [6]. For the same compound, the compound was called inactive in [7], in [8], in test [9], in [10], in test [12] and in test [13]. Moreover, the outcome in [15], in test [16] and in test [18] was inactive. Besides, the AC50 in [11] was 0.67 µM (active); in test [14] it was 13.8 µM (active); in test [19], 4.67 µM (active); in test [17] it was 2.96 µM (active).

For the origin of these results see PubChem BioAssay (EPA / NIEHS).
